This passage reports GI50 results from ChEMBL document CHEMBL1201862, “PubChem BioAssay data set” (2004).

Screen size: about 58,000 sequences; about 4,000 (6.9%) were called active. No cut-off for these calls is given here. The list is a sample of the results. Entries with a potency or affinity are not part of this list.

In the assay the test system is HCT-15.
“cis-Bis[[(trimethylsilyl)methyl]amino]tetrachloroplatinum(IV), CHEMBL2146191” had a GI50 of 3.42 µM. As for “[Bis(aminomethyl)tetramethylenesilane]dichloropaltinum(II), CHEMBL2146205”, halving of growth (GI50) required 20.5 µM. The substance “[Bis(aminomethyl)dimethylsilane]tetrachloroplatinum(IV), CHEMBL2146190” had a 50% growth inhibitory concentration (GI50) of 8.45 µM.

CISPLATIN, CHEMBL11359 showed a concentration for 50% growth inhibition (GI50) of 7.21 µM.

For the substance “[Bis(aminomethyl)dimethylsilane]dichloroplatinum (II), CHEMBL2146201”, the GI50 was determined as 27.5 µM.

The substance “[Bis(aminomethyl)tetramethylenesilane]tetrachloropaltinum(IV), CHEMBL2146189” showed a concentration for 50% growth inhibition (GI50) of 3.62 µM.

The substance “mu-(1,7-nanodiamine-N,N')bis-(cis-aminedichloroplatimum (II)), CHEMBL2146215” registered a concentration for 50% growth inhibition (GI50) of 37.1 µM. This GI50 is about 10-fold higher than that of the substance before.

“[Bis(aminomethyl)pentamethylenesilane]dichloropaltinum(II), CHEMBL2146202” displayed a GI50 of 5.21 µM.

For “[Bis(aminomethyl)pentamethylenesilane]tetrachloropaltinum(IV), CHEMBL2146204”, it took 0.953 µM to inhibit growth by half (GI50).

Regarding “[Bis(aminomethyl)diethylsilane]tetrachloroplatinum(IV), CHEMBL2146203”, the 50% growth inhibitory concentration (GI50) amounted to 2.45 µM. Substance “[Bis(aminomethyl)ethylmethylsilane]tetrachloroplatinum(IV), CHEMBL2146192” gave a GI50 of 3.5 µM. This GI50 and that of the substance before are within 1.5-fold of each other.

In general, GI50 refers to the concentration that inhibits growth by half. Low readings indicate greater sensitivity of the cells, high ones lower sensitivity of the cells.
